In PubChem BioAssay (NCI):
The panel holds about 79,000 compounds, 15% with a hit somewhere; the sample as a whole holds those more often. A number with no mark means an inactive call. Active and inactive are the calls of the source. Cut-off read from the data, not from the text of the source: active = growth inhibition above about 70%; inactive = the rest.

Assays:
[1] = NCI Yeast Anticancer Drug Screen. Data for the rad52 strain (AID 147);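 note: 0% = growth of vehicle-treated control cultures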; conditions: S. cerevisiae rad52 mutant growth inhibition, active compounds read high
In short: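 Yeast strain carrying a DNA damage repair alteration was exposed to test compounds. Growth inhibition was measured relative to vehicle-treated controls.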

[2] = NCI Yeast Anticancer Drug Screen. Data for the wt1 strain (AID 149);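 note: 0% = growth of vehicle-treated wt1 cultures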; conditions: S. cerevisiae wt1 strain (SPY 50644) growth inhibition, active compounds read high
In short: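 wt1 yeast, compound-treated; % growth inhibition vs vehicle control.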

[3] = NCI Yeast Anticancer Drug Screen. Data for the rad50EPP+ strain (AID 151);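 note: 0% = growth of vehicle-treated control cultures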; conditions: S. cerevisiae rad50 mutant strain, active compounds read high
In short: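 Yeast strain carrying rad50 alteration (rad50EPP+) exposed to compounds; growth inhibition measured relative to vehicle-treated controls.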

[4] = NCI Yeast Anticancer Drug Screen. Data for the mgt1 strain (AID 153); conditions: S. cerevisiae mgt1 mutant growth inhibition, active compounds read high
In short: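 Yeast mgt1 strain (DNA repair/cell-cycle alteration panel) exposed to compounds; growth inhibition measured relative to vehicle-treated controls.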

[5] = NCI Yeast Anticancer Drug Screen. Data for the rad50 strain (AID 155);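 note: 0% = growth of vehicle-only cultures of the same strain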; conditions: S. cerevisiae rad50 strain growth inhibition, active compounds read high
In short: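 Genetically altered yeast (DNA repair pathway); compound treatment; growth inhibition vs vehicle ctrl.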

[6] = NCI Yeast Anticancer Drug Screen. Data for the mec2-1 strain (AID 157); conditions: S. cerevisiae mec2-1 strain, active compounds read high
In short: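 mec2-1 yeast strain, carrying an alteration in DNA damage repair or cell cycle control, was exposed to compounds; growth inhibition was measured relative to vehicle-treated controls.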

[7] = NCI Yeast Anticancer Drug Screen. Data for the rad14 strain (AID 159);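 note: 0% = growth of vehicle-treated control cultures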; conditions: S. cerevisiae rad14 strain growth inhibition, active compounds read high
In short: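 Test compounds were applied to a repair-deficient yeast strain. Its growth was then compared with that of cultures given vehicle alone, and inhibition was expressed relative to those controls.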

[8] = NCI Yeast Anticancer Drug Screen. Data for the sgs1 mgt1 strain (AID 161);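 note: 0% = growth of cultures given vehicle only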; conditions: S. cerevisiae sgs1 mgt1 strain, active compounds read high
In short: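 This yeast growth screen uses a strain with defined DNA-repair lesions; compound-treated growth is compared with vehicle-treated growth.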

[9] = NCI Yeast Anticancer Drug Screen. Data for the CLN2oe strain (AID 163);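 note: 0% = growth of vehicle-only control cultures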; conditions: S. cerevisiae CLN2oe strain, active compounds read high
In short: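 Yeast cells carrying a defined cell-cycle control alteration were exposed to test compounds. Growth inhibition was scored against vehicle-treated control cultures.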

[10] = NCI Yeast Anticancer Drug Screen. Data for the cln2 rad14 strain (AID 165);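 note: 0% = growth equal to vehicle treated cultures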; conditions: S. cerevisiae cln2 rad14 strain, active compounds read high
In short: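 Yeast carrying cln2 and rad14 alterations (cell cycle control and DNA damage repair) were exposed to compounds. Growth inhibition was measured against vehicle-treated controls.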

[11] = NCI Yeast Anticancer Drug Screen. Data for the bub3 strain (AID 167); conditions: S. cerevisiae bub3 mutant strain, active compounds read high
In short: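 Yeast carrying a defined mutation is treated with each compound, and growth is compared with that of vehicle-exposed cells to give inhibition.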

[12] = NCI Yeast Anticancer Drug Screen. Data for the wt2 strain (AID 169);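 note: 0% = growth of vehicle-treated yeast cultures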; conditions: S. cerevisiae wt2 strain growth inhibition, active compounds read high
In short: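 Yeast cells were exposed to test compounds, and growth inhibition was measured relative to vehicle-treated controls.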

[13] = NCI Yeast Anticancer Drug Screen. Data for the sgs1 strain (AID 173);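 note: 0% = growth of vehicle-only control cultures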; conditions: S. cerevisiae sgs1 mutant, active compounds read high
In short: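 Yeast mutant strains carrying defined defects in DNA damage repair or cell cycle control were exposed to test compounds. Growth inhibition was scored against vehicle-treated controls.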

[14] = NCI Yeast Anticancer Drug Screen. Data for the mlh1 rad18 strain (AID 175); conditions: S. cerevisiae mlh1 rad18 strain growth inhibition, active compounds read high
In short: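 Growth inhibition of the yeast strain was measured after compound exposure and expressed relative to vehicle-treated controls. The strain carries defined defects in DNA damage repair.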

[15] = NCI Yeast Anticancer Drug Screen. Data for the rad18 strain (AID 177); conditions: S. cerevisiae rad18 mutant growth inhibition, active compounds read high
In short: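 Yeast carrying a defined DNA damage repair alteration were exposed to compounds. Growth inhibition was expressed relative to vehicle-treated controls.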

[16] = at 5.0 µM (retest, dose inferred, filed as 0.5)
[17] = at 50.0 µM (retest, dose inferred, filed as 5.0)

Structure (SMILES): Oc1ccc(O)c(Cc2ccccc2)c1
- growth inhibition ([1]; at 1.2 µM): 21%
- growth inhibition ([1]; at 3.7 µM): 48%
- growth inhibition ([1]; at 11.0 µM): 89% (active)
- growth inhibition ([1]; at 33.0 µM): 97% (active)
- growth inhibition ([1]; at 100.0 µM): 99% (active)
- growth inhibition ([2]; at 1.2 µM): 6%
- growth inhibition ([2]; at 3.7 µM): 14%
- growth inhibition ([2]; at 11.0 µM): 29%
- growth inhibition ([2]; at 33.0 µM): 50%
- growth inhibition ([2]; at 100.0 µM): 93% (active)
- growth inhibition ([3]; at 1.2 µM): 56%
- growth inhibition ([3]; at 3.7 µM): 88% (active)
- growth inhibition ([3]; at 11.0 µM): 95% (active)
- growth inhibition ([3]; at 33.0 µM): 98% (active)
- growth inhibition ([3]; at 100.0 µM): 99% (active)
- growth inhibition ([4]; at 1.2 µM): 4%
- growth inhibition ([4]; at 3.7 µM): 13%
- growth inhibition ([4]; at 11.0 µM): 37%
- growth inhibition ([4]; at 33.0 µM): 78% (active)
- growth inhibition ([4]; at 100.0 µM): 99% (active)
- growth inhibition ([5]; at 1.2 µM): 37%
- growth inhibition ([5]; at 3.7 µM): 87% (active)
- growth inhibition [5, 16]: 77% (active)
- growth inhibition ([5]; at 11.0 µM): 97% (active)
- growth inhibition ([5]; at 33.0 µM): 99% (active)
- growth inhibition [5, 17]: 97% (active)
- growth inhibition ([5]; at 50.0 µM): 79.3% (active)
- growth inhibition ([5]; at 100.0 µM): 99% (active)
- growth inhibition ([6]; at 1.2 µM): 6%
- growth inhibition ([6]; at 3.7 µM): 30%
- growth inhibition [6, 16]: -9%
- growth inhibition ([6]; at 11.0 µM): 75% (active)
- growth inhibition ([6]; at 33.0 µM): 100% (active)
- growth inhibition [6, 17]: 68%
- growth inhibition ([6]; at 50.0 µM): 84.3% (active)
- growth inhibition ([6]; at 100.0 µM): 100% (active)
- growth inhibition ([7]; at 1.2 µM): 17%
- growth inhibition ([7]; at 3.7 µM): 34%
- growth inhibition ([7]; at 11.0 µM): 73% (active)
- growth inhibition ([7]; at 33.0 µM): 98% (active)
- growth inhibition ([7]; at 100.0 µM): 99% (active)
- growth inhibition [8, 16]: -20%
- growth inhibition [8, 17]: 68%
- growth inhibition ([8]; at 50.0 µM): 92.5% (active)
- growth inhibition ([9]; at 1.2 µM): 3%
- growth inhibition ([9]; at 3.7 µM): 28%
- growth inhibition ([9]; at 11.0 µM): 40%
- growth inhibition ([9]; at 33.0 µM): 72% (active)
- growth inhibition ([9]; at 100.0 µM): 98% (active)
- growth inhibition [10, 16]: -25%
- growth inhibition [10, 17]: 47%
- growth inhibition ([10]; at 50.0 µM): 97.4% (active)
- growth inhibition ([11]; at 1.2 µM): 8%
- growth inhibition ([11]; at 3.7 µM): 25%
- growth inhibition [11, 16]: -26%
- growth inhibition ([11]; at 11.0 µM): 63%
- growth inhibition ([11]; at 33.0 µM): 97% (active)
- growth inhibition [11, 17]: 88% (active)
- growth inhibition ([11]; at 50.0 µM): 98.3% (active)
- growth inhibition ([11]; at 100.0 µM): 99% (active)
- growth inhibition ([12]; at 1.2 µM): -2%
- growth inhibition ([12]; at 3.7 µM): 1%
- growth inhibition ([12]; at 11.0 µM): 23%
- growth inhibition ([12]; at 33.0 µM): 58%
- growth inhibition ([12]; at 100.0 µM): 87% (active)
- growth inhibition ([13]; at 1.2 µM): 16%
- growth inhibition ([13]; at 3.7 µM): 45%
- growth inhibition ([13]; at 11.0 µM): 94% (active)
- growth inhibition ([13]; at 33.0 µM): 99% (active)
- growth inhibition ([13]; at 100.0 µM): 99% (active)
- growth inhibition [14, 16]: 36%
- growth inhibition [14, 17]: 95% (active)
- growth inhibition ([14]; at 50.0 µM): 98% (active)
- growth inhibition ([15]; at 1.2 µM): 27%
- growth inhibition ([15]; at 3.7 µM): 52%
- growth inhibition ([15]; at 11.0 µM): 87% (active)
- growth inhibition ([15]; at 33.0 µM): 97% (active)
- growth inhibition ([15]; at 100.0 µM): 99% (active)

Structure (SMILES): CCOC(=O)C1=C(C)NC(C)=C(C(=O)OCCNC(=O)c2ccc(N=[N+]=[N-])cc2)C1c1ccccc1C(F)(F)F (stereo unspecified)
- growth inhibition ([1]; at 1.2 µM): 4%
- growth inhibition ([1]; at 3.7 µM): 4%
- growth inhibition ([1]; at 11.0 µM): 13%
- growth inhibition ([1]; at 33.0 µM): 24%
- growth inhibition ([1]; at 100.0 µM): 39%
- growth inhibition ([2]; at 1.2 µM): 1%
- growth inhibition ([2]; at 3.7 µM): 0%
- growth inhibition ([2]; at 11.0 µM): -2%
- growth inhibition ([2]; at 33.0 µM): 2%
- growth inhibition ([2]; at 100.0 µM): 21%
- growth inhibition ([3]; at 1.2 µM): -1%
- growth inhibition ([3]; at 3.7 µM): 0%
- growth inhibition ([3]; at 11.0 µM): 1%
- growth inhibition ([3]; at 33.0 µM): 3%
- growth inhibition ([3]; at 100.0 µM): -11%
- growth inhibition ([4]; at 1.2 µM): -2%
- growth inhibition ([4]; at 3.7 µM): -3%
- growth inhibition ([4]; at 11.0 µM): -2%
- growth inhibition ([4]; at 33.0 µM): 12%
- growth inhibition ([4]; at 100.0 µM): 24%
- growth inhibition ([5]; at 1.2 µM): 1%
- growth inhibition ([5]; at 3.7 µM): -1%
- growth inhibition [5, 16]: 3%
- growth inhibition ([5]; at 11.0 µM): 17%
- growth inhibition ([5]; at 33.0 µM): 39%
- growth inhibition [5, 17]: 18%
- growth inhibition ([5]; at 50.0 µM): 40.1%
- growth inhibition ([5]; at 100.0 µM): 41%
- growth inhibition ([6]; at 1.2 µM): 1%
- growth inhibition ([6]; at 3.7 µM): 4%
- growth inhibition [6, 16]: 1%
- growth inhibition ([6]; at 11.0 µM): -2%
- growth inhibition ([6]; at 33.0 µM): 13%
- growth inhibition [6, 17]: -46%
- growth inhibition ([6]; at 50.0 µM): 53.3%
- growth inhibition ([6]; at 100.0 µM): 47%
- growth inhibition ([7]; at 1.2 µM): 0%
- growth inhibition ([7]; at 3.7 µM): -4%
- growth inhibition ([7]; at 11.0 µM): 3%
- growth inhibition ([7]; at 33.0 µM): 8%
- growth inhibition ([7]; at 100.0 µM): 22%
- growth inhibition [8, 16]: 5%
- growth inhibition [8, 17]: 51%
- growth inhibition ([8]; at 50.0 µM): 9.9%
- growth inhibition ([9]; at 1.2 µM): -3%
- growth inhibition ([9]; at 3.7 µM): -2%
- growth inhibition ([9]; at 11.0 µM): -2%
- growth inhibition ([9]; at 33.0 µM): 25%
- growth inhibition ([9]; at 100.0 µM): 53%
- growth inhibition [10, 16]: 4%
- growth inhibition [10, 17]: 19%
- growth inhibition ([10]; at 50.0 µM): 2.85%
- growth inhibition ([11]; at 1.2 µM): -8%
- growth inhibition ([11]; at 3.7 µM): -7%
- growth inhibition [11, 16]: -42%
- growth inhibition ([11]; at 11.0 µM): -5%
- growth inhibition ([11]; at 33.0 µM): 4%
- growth inhibition [11, 17]: 29%
- growth inhibition ([11]; at 50.0 µM): 57.4%
- growth inhibition ([11]; at 100.0 µM): 31%
- growth inhibition ([12]; at 1.2 µM): 0%
- growth inhibition ([12]; at 3.7 µM): -2%
- growth inhibition ([12]; at 11.0 µM): 0%
- growth inhibition ([12]; at 33.0 µM): 5%
- growth inhibition ([12]; at 100.0 µM): 19%
- growth inhibition ([13]; at 1.2 µM): 1%
- growth inhibition ([13]; at 3.7 µM): -2%
- growth inhibition ([13]; at 11.0 µM): 1%
- growth inhibition ([13]; at 33.0 µM): 32%
- growth inhibition ([13]; at 100.0 µM): 65%
- growth inhibition [14, 16]: 2%
- growth inhibition [14, 17]: 43%
- growth inhibition ([14]; at 50.0 µM): 32.5%
- growth inhibition ([15]; at 1.2 µM): 3%
- growth inhibition ([15]; at 3.7 µM): -4%
- growth inhibition ([15]; at 11.0 µM): 4%
- growth inhibition ([15]; at 33.0 µM): 8%
- growth inhibition ([15]; at 100.0 µM): 23%
